Screening data: PubChem, National Center for Advancing Translational Sciences (NCATS)
SMN2 splice up: enhancers of SMN2 splice variant expression. Potency, µM (doses to about 46.1 µM), inactives show at the top dose activity change, positive = activation, hits mostly activators. HEK293 SMN2-luciferase splicing reporter, luminescence, 30-36 h. AID 1458. 210,000 tested, 2.8% active; also: % of control where 0% means no effect; nearly all actives have a fitted effect of over 55% in size
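HEK293 cells carry an SMN2 […]–luciferase reporter in which exon 7 inclusion puts luciferase in frame. Cells were plated 10-12 h before compound addition, then incubated 30-36 h at 37C. ONE-Glo luminescence was read; sodium butyrate at 4.5 mM final served as control.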
NPC1 prom act: NPC1 promoter activation | 320,000 tested, 2.4% active | Huh7 NPC1 promoter luciferase reporter, 24 h | Potency, µM (titrated, usually from 9.22 µM), for the others: top-dose activation, most hits filed as activators | AID 485313; also: % of control where 0% means no effect; nearly all actives have a fitted effect of over 60% in size
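Readout is luciferase luminescence, reflecting NPC1 promoter activation in stably transfected Huh7 cells after 24 h compound exposure at 37 °C in reduced-serum medium with 10% FBS.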
FLuc modulator: inhibits or activates purified firefly luciferase, miR-21 counter-screen. P08659. purified FLuc, Km substrates, luminescence inhibition. Potency, µM (doses to about 57.5 µM), for the others: at the top dose activity change, negative = inhibition, hits mostly inhibitors. 360,000 tested, 6.9% active. AID 588342;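 also: plate controls were vehicle for no effect and reference inhibitor for full effect; nearly all actives have a fitted effect of over 55% in size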
Target sequence (P08659 whole entry, looked up): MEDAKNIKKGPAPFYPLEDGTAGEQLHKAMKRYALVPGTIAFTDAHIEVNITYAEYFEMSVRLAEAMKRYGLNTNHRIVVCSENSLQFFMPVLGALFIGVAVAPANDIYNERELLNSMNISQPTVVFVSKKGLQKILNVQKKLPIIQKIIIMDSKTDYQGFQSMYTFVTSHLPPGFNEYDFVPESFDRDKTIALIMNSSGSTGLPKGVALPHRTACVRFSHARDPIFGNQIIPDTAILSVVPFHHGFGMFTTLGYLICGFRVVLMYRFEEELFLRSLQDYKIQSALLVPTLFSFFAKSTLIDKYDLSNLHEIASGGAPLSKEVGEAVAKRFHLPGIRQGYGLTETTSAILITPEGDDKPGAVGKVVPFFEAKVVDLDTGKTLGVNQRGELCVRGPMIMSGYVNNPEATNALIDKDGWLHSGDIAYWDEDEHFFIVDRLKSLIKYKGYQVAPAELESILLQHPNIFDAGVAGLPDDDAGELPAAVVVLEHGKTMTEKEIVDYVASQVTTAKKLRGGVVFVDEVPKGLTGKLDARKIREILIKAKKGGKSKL
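Purified P. pyralis luciferase (10nM final) with 10uM D-luciferin and 10uM ATP (Km levels) in 50mM Tris acetate pH 7.5, 10mM Mg acetate, 0.01% Tween-20, 0.05% BSA; qHTS 6-point titration, ~60 µM downward; luminescence read.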
ELG1 DNA repair: inhibitors of ELG1-dependent DNA repair in HEK293T cells; HEK293T ELG1-luciferase reporter, luminescence, 16 h; DNA damage induced by 5-fluorouridine; 330,000 tested, 2.3% active; Potency, µM (series often up to 46.1 µM), for the others: at the top dose activity change, negative = inhibition, usual class: inhibitors; also: % is scaled to controls: 0 for no effect and ±100 for the full control effect; nearly all actives have a fitted effect of over 55% in size
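In this reporter screen, reduction of luminescence relative to DMSO vehicle indicated activity. Compounds and 5-fluorouridine were added together to 2,000 cells per well, incubated for 16 hr at 37 °C, then developed with ONE-Glo.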
ELG1 genotoxic: genotoxicity induction in ELG1-luciferase HEK293T cells | Potency, µM (top dose mostly 46 µM), without a hit: top-dose activity change, positive = activation, most hits filed as activators | AID 504466 | 330,000 tested, 1.3% active | HEK293T ELG1-luciferase reporter, luminescence, 16 h; also: % of control where 0% means no effect; nearly all actives have a fitted effect of over 60% in size
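Quantitative HTS format in 1536-well plates. HEK293T ELG1-luciferase reporter cells receive test compound and are incubated 16 hr at 37 °C, 5% CO2; ONE-Glo added, 30 min room temperature, then luminescence read.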
Rab9 prom act: Rab9 promoter activation | Huh7 Rab9 promoter-luciferase reporter, luminescence, 24 h | Potency, µM (series often up to 9.22 µM), without a hit: at the highest dose activation, negative = inhibition, hits mostly activators | 320,000 tested, 2.8% active; also: % of control where 0% means no effect; nearly all actives have a fitted effect of over 60% in size
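Measured in stably transfected Huh7 cells bearing a Rab9 promoter–luciferase construct: 24 h compound treatment at 37 °C, followed by luminescence detection.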
Starred values were filed as active, the others as inactive; ? = inconclusive; . = no result given; [ ] = remark or other dose. An excerpt weighted towards active compounds, which were near 9.2% of everything screened. Calls follow the shape of the dose curve; as a rule, active = well fitted curve in the direction sought with a large enough effect; inconclusive = small, poorly fitted or top-dose-only effect, or another doubt; inactive = no such curve, though single readings can be large; an effect the other way counts as inactive or inconclusive. Potency is read from the fitted curve at half-maximal effect.

SMILES | SMN2 splice up | NPC1 prom act | FLuc modulator | ELG1 DNA repair | ELG1 genotoxic | Rab9 prom act
CC(=O)c1c(C)[nH]c(C(=O)NCCc2cccc(C)c2)c1C | 11% | ? | 17µM* | ? | 6% | ?
O=C(NCCn1cc(SCC(=O)N2CCOCC2)c2ccccc21)c1ccccc1 | -2% | 14% | -12% | 7% | -3% | 17%
Cc1cc(NCCCn2ccnc2)n2nc(C)c(-c3ccccc3)c2n1 | 9% | 29% | 9.5µM* | ? | 16% | ?
COc1c(C)cc(Br)cc1C(=O)Nc1cccc(-c2nc3ncccc3o2)c1 | -24% | 0% | -7% | 18µM* | -10% | 1%
Cc1ccc(/C(O)=C/c2nc3cc(C)ccc3oc2=O)cc1 | . | -2% | 12µM* | 0% | 1% | -4%
COc1ccc(OC)c(NC(=O)COCc2cc(-c3ccco3)on2)c1 | . | . | -7% | . | . | .
O=C(Nc1nccs1)c1ccc(NC(=O)C2CC=CCC2C(=O)O)cc1 (configuration not stated) | -10% | 6% | 17µM* | ? | 1% | 17%
CCOC(=O)CSc1nc(=O)n2ccccc2n1 | 14% | -2% | 3% | 1% | 2% | 5%
CC1CC(C)CN(C(=O)c2cccc(N3C(=O)c4ccccc4C3=O)c2)C1 (configuration not stated) | . | -1% | -2% | 15% | -2% | -4%
Cc1cccc(NC(=O)CS(=O)(=O)c2nc(-c3ccccc3)cn2-c2cccc(Cl)c2)c1C | 28% | . | 4% | . | . | .
Cc1nn(CC(=O)NCCC2=CCCCC2)c(C)c1[N+](=O)[O-] | . | -3% | -1% | 21% | 1% | -2%
COc1ccc(/C=C2\SC(=S)N(CC(=O)OCC(=O)Nc3ccc([N+](=O)[O-])cc3OC)C2=O)cc1 | 5% | 5% | 24µM* | 3% | 3% | 13%
Cc1cc(C)cc(N2CCn3c2nc2c3c(=O)n(C/C=C/c3ccccc3)c(=O)n2C)c1 | . | . | 0% | . | . | .
Cc1ccc(C)c(OCCCCn2cnc3ccccc3c2=O)c1 | . | -1% | -12% | ? | -5% | -3%
Cc1ccc(SCc2cc(=O)[nH]c(Nc3nc(C)c4ccc(C)cc4n3)n2)cc1 | -10%[1.84 µM] | -3% | 0% | 12% | -5% | 4%
O=C(Nc1ccc(S(=O)(=O)Nc2ccccc2)cc1)c1ccc(CN2CCOCC2)cc1 | . | -32% | -4% | -24% | -9% | -41%
O=S(=O)(c1ccccc1)N1CCC2(CC1)CN(C(c1ccccc1)c1ccccc1)C2 | -14% | . | . | . | . | .
Cc1cn2c(=O)cc(COc3ccccc3NC(=O)c3ccco3)nc2s1 | 2% | . | -1% | . | . | .
O=C(NCc1ccco1)c1cc(-c2ccccc2)nc2ccccc12 | ? | -2% | ? | -16% | -5% | -2%
O=C(N/N=C/c1ccc(O)cc1O)c1ccncc1 | . | -32% | -15% | ? | 4% | -35%
O=C(CCS(=O)(=O)c1ccccc1)Nc1cccc(-c2nc3ccccc3s2)c1 | -111% | ? | 6.7µM* | ? | ? | ?
CN(C)c1ccc(/C=N/NC(=O)C(=O)N2CCCCCC2)cc1 | . | 0% | -23% | ? | 5% | -4%
C=C(C(=O)c1ccccc1)C(C)C(=C)C(=O)c1ccccc1 | -91% | -11% | -2% | 21µM* | -14% | -15%
CCOCCCN(C(=O)Cn1nnc(-c2ccc(C)o2)n1)C(C(=O)NCC1CCCO1)c1ccc(F)cc1 (configuration not stated) | . | 2% | 1% | 14% | 4% | -2%
CCc1c(C(=O)OCc2ccccc2)[nH]c(C)c1C | . | 28% | 24µM* | ? | ? | ?
SMILES | SMN2 splice up | NPC1 prom act | FLuc modulator | ELG1 DNA repair | ELG1 genotoxic | Rab9 prom act
O=C(CCN1C(=O)/C(=C/c2ccc(F)cc2)SC1=S)Nc1cc([N+](=O)[O-])ccc1O | . | 0% | 12µM* | 11% | -4% | 6%
CSc1nc2ncc(C#N)cn2n1 | 8% | 4% | -1% | -6% | -3% | -1%
Cc1cccc(C)c1NC(=O)CN(C)CC(=O)Nc1ccccc1Oc1ccccc1 | -16% | -1% | -10% | 12µM* | -3% | 0%
COc1ccc(-c2noc(COc3ccc4c(c3)OCO4)n2)cc1 | 2% | -4% | 5% | 6% | 0% | 2%
CCN(C(=O)COC(=O)C1CCN(S(=O)(=O)c2ccc3c(c2)OCCO3)CC1)C1CCCCC1 | . | -2% | 0% | -12% | 2% | -4%
CN(C)c1ccc(/C=C(/NC(=O)c2ccccc2)C(=O)NCCCn2ccnc2)cc1 | . | -3% | 4.8µM* | 10% | 1% | -1%
Cc1noc(NS(=O)(=O)c2ccc(N/C=C/C(=O)c3ccc4c(c3)OCO4)cc2)c1C | 5% | 17% | 11µM* | 20% | 12% | 5%
CCN1CCc2c(sc(NC(=O)c3ccc4ccccc4c3)c2C(N)=O)C1 | . | 21% | 2.4µM* | ? | 8% | 14%
CCN(CC)S(=O)(=O)c1ccc2c(c1)N(CC(=O)NCCc1ccc(S(N)(=O)=O)cc1)C(=O)CO2 | . | -10% | -10% | ? | 1% | 10%
CC(C)(C)C(=O)Oc1ccc2cc(-c3ccc4ccccc4n3)c(=O)oc2c1 | 14µM* | ? | -12% | ? | ? | ?
CC1c2cc3c(cc2CCN1C(=O)c1ccc(Cl)cc1)OCCCO3 (configuration not stated) | . | 2% | -3% | 23µM* | -10% | 1%
COc1ccc(N(CC(=O)Nc2cccc(N(C)S(C)(=O)=O)c2)S(=O)(=O)c2ccc(F)cc2)cc1 | . | 1% | -2% | 13µM* | -7% | -5%
C[C@H](CO)N1C[C@H](C)[C@@H](CN(C)C(=O)Nc2ccccc2)Oc2ccc(NC(=O)Nc3ccc(C(F)(F)F)cc3)cc2C1=O | . | . | . | 8% | -6% | .
Cc1cc2ncn(C(=O)c3cc(-c4ccccc4)nc4ccccc34)c2cc1C | 0% | 0% | ? | 1% | 1% | 1%
COCCCNC(=O)Cn1cnc2sc(C)c(S(=O)(=O)N3CC(C)CC(C)C3)c2c1=O (configuration not stated) | . | -4% | 1% | -1% | 1% | -7%
N#C/C(=N\Nc1ccccc1)C(=N)N1CCCCCC1 | . | 1.8µM* | 3.4µM* | ? | ? | 1µM*
Cc1nn2cc(-c3ccc(-c4ccccc4)cc3)nc2s1 | ? | 0.63µM* | 0.54µM* | ? | 0.82µM* | ?
COc1ccc(/C=C/C(=O)Nc2ccc3nc4n(c(=O)c3c2)CCCC4)cc1 | . | -1% | -12% | ? | 5% | 1%
CCOc1ccc(NC(=O)C(CC)n2nc(C)c3c(C)n(-c4ccccc4)nc3c2=O)cc1 (configuration not stated) | . | -1% | -9% | ? | -2% | -3%
